KDM5B inhibitor: Primary screen for KDM5B Histone Demethylases FDH-coupled qHTS. Lysine-specific demethylase 5B (Homo sapiens), Q9UGL1. KDM5B demethylase, FDH-coupled NADH fluorescence (FDH is formaldehyde dehydrogenase). Potency, µM (series often up to 57.7 µM), actives largely listed as inhibitors. 220,000 compounds, 2.6% hits; active = well fitted inhibition curve with a large enough effect; also: 0% is about no effect; nearly all actives have a fitted effect of over 70% in size
Target sequence (Q9UGL1 whole entry, looked up): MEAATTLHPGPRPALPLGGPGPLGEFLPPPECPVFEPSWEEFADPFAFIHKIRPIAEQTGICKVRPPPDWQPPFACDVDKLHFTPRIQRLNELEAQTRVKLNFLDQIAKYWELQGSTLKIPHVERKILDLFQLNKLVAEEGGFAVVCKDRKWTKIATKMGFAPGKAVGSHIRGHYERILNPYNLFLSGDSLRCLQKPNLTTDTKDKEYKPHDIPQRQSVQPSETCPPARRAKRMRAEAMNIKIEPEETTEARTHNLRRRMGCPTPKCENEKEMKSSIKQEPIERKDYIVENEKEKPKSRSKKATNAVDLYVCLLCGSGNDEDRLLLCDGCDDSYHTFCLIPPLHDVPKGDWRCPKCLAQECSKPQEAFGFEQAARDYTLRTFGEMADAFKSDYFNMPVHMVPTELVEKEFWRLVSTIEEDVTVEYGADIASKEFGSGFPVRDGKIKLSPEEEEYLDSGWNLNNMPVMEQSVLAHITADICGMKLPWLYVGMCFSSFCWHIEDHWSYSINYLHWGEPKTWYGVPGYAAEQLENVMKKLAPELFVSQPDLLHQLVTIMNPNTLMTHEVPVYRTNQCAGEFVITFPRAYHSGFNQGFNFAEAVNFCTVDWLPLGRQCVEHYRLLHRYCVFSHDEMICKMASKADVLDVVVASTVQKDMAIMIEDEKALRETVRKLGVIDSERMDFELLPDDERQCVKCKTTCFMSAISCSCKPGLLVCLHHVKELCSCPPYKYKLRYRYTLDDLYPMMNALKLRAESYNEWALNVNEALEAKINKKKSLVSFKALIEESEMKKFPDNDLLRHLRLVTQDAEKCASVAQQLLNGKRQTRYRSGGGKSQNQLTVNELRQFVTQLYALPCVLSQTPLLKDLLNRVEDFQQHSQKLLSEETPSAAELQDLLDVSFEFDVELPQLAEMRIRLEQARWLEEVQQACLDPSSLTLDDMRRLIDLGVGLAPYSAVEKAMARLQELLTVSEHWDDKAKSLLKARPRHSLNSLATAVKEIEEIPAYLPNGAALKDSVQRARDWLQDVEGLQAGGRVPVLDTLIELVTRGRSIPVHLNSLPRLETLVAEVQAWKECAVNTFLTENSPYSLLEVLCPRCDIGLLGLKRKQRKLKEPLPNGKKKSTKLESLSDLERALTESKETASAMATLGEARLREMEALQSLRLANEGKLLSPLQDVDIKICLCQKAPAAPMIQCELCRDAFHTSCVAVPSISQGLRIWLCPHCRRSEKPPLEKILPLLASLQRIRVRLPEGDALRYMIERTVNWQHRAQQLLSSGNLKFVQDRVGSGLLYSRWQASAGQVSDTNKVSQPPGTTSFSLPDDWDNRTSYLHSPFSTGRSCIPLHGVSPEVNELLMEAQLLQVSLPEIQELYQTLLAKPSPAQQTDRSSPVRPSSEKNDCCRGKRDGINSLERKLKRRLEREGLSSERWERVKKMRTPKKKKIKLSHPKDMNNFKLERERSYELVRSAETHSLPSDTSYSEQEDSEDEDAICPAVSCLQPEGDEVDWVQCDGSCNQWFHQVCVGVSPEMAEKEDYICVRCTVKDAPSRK
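KDM5BΔAP (200 nM final) in 50 mM HEPES pH 7.5, 0.01% Tween-20 was preincubated 10 min at RT with compound over a concentration range. Substrate mix (H3K4me3 12.5 µM, α-KG 25 µM, Fe²⁺, ascorbate, NAD⁺, FDH) was added, and NADH fluorescence change over 30 min gave dose-response curves.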
Active calls of the source: *; i = inactive. The sample as a whole holds a higher share of hits than the screen did. Potency is read from the fitted curve at half-maximal effect.

SMILES	KDM5B inhibitor
COCCNc1nc2c(S(=O)(=O)c3ccc(C)c(C)c3)nnn2c2ccc(Cl)cc12	i
Cc1ccc(NC(=O)c2cc(-c3cccnc3)nc3c(C)cccc23)nc1	i
CCCCn1c(N)c(N(C(=O)c2cc(CCC)c(C)s2)C2CCCC2)c(=O)[nH]c1=O	i
Cn1ccc(NC(=O)c2nn(Cc3ccccc3)c(=O)c3ccccc23)n1	i
COc1cccc(Nc2ncc3c(n2)C(C)(C(=O)NCCCn2ccnc2)CC3)c1 (stereo unspecified)	i
COc1ccc(-c2cc(N3CCN(C(=O)c4cccc(F)c4)CC3)n[nH]2)cc1	i
Cc1nc(C2CC2)ncc1C(=O)N1CCC2(CC1)NC(=O)CC2C(=O)O (stereo unspecified)	i
CCCN1CCN(C(=O)c2cc(NC(=O)C3CCC3)cc3nc(C)ccc23)CC1	22.4µM*
Cc1ccc(C)c(C(=O)c2sc(Nc3cccc(F)c3)nc2N)c1	i
CN(C)CCNC(=O)c1nc(-c2ccccc2)cc2[nH]ccc12	i
CNc1cc(C(=O)N[C@H](c2cccs2)C2CC(O)C2)ccn1 (stereo partly specified)	28.2µM*
O=C(NC1CCOCC1)c1ccc2c(c1)C1(CCN(CC3CC3)C1)CN2Cc1ccccc1 (stereo unspecified)	28.2µM*
O=C1NCc2cc(-c3cc4c(ccn4Cc4ccncc4)c(N4CCOCC4)n3)ccc21	31.6µM*
COc1cccc(C(=O)N[C@@H]2CN(c3ncccn3)C[C@H]2CN(C)C)c1C	31.6µM*
Cc1noc2c(NC3CCOCC3)cc(-c3ccsc3)nc12	i
O=C(Nc1ccccc1)c1nn(C2CCS(=O)(=O)C2)c2c1CCCC2 (stereo unspecified)	i
Cc1oc2cc3o/c(=N/O)c4c(c3cc2c1C)CCC4	i
C=CCN(C)C(=O)[C@@H](C)C1CC[C@@]2(C)Cc3sc(NCCCC)nc3[C@@H](C)[C@@H]2[C@H]1O (stereo partly specified)	35.5µM*
O=C(CC1=C2CCCCC2NC1=O)NCC1CCN(Cc2cccc(F)c2)CC1 (stereo unspecified)	i
Cc1noc2c(NCCN3CCOCC3)cc(-c3ccccc3)nc12	i
COc1ccccc1NC(=O)C(C)OC(=O)c1cc(C)nc2ccccc12 (stereo unspecified)	i
COc1cc(C)cc(C(C(=O)O)N2CCN(c3cnccn3)CC2)c1OC (stereo unspecified)	28.2µM*
CCC1CCCCN1CCCNC(=O)c1cc2c(Cl)nc3ccc(C)cc3c2s1 (stereo unspecified)	i
CC1=C(C(=O)NCc2ccccc2)C(c2ccccc2)NC(=S)N1 (stereo unspecified)	i
CCC1CCc2c(sc(NC(=O)CC(C)(C)C)c2C#N)C1 (stereo unspecified)	i
SMILES	KDM5B inhibitor
CC(C)C(C)NC(=O)Nc1ccc(C(N)=O)c(Cl)c1 (stereo unspecified)	i
CCCCCCCNC(=O)CCC(=O)NCCC(C)C	i
O=C(NCc1ccccc1)c1ccc2ccccc2n1	i
O=C(NNC(=O)C1CCCCC1)c1ccccc1Br	i
CC(=O)N1CCC(C(=O)NCc2ncc(-c3ccccc3)o2)CC1	i
COCc1nc2nc(-c3ccccc3)c(-c3ccccc3O)cc2n1C	i
CC(C)C[C@@H]1N[C@H](C(=O)O)Cc2cn(Cc3nccn3C)c3cccc1c23	31.6µM*
CC(C)NC(=O)CN(C)Cc1cccc2cccnc12	i
COc1ccc(C)cc1S(=O)(=O)[C@H]1CS(=O)(=O)C[C@@H]1NCc1ccccn1	i
CCCn1c(=O)[nH]c(=O)c2c1nc(-c1ccc(OC)c(O)c1)n2CCN1CCOCC1	i
CN(C)C[C@@H]1CN(C2CCOCC2)C[C@H]1NC(=O)c1ccccc1C(F)(F)F	i
Cc1noc(-c2cccn3c(CNC(=O)c4cccnc4)nnc23)n1	28.2µM*
CC(=O)Nc1ccc(-c2nnc3n2CCCC3)cc1	i
Cc1cc(C2CCCN2Cc2coc(-c3cccc(Cl)c3)n2)on1 (stereo unspecified)	i
COCc1nn2c(=O)c(NC(=O)c3ccc(F)cc3)cnc2s1	i
CNc1ncccc1C(=O)N[C@H](c1cccs1)C1CC(O)C1 (stereo partly specified)	28.2µM*
O=C(NC1CCN(C(=O)c2cc(-c3ccccc3)nc3ccccc23)CC1)c1ccccc1	i
CN(C)Cc1ccc(CNC(=O)CCc2ncc(-c3ccc(F)cc3)o2)cc1	i
CC[C@@]1(O)CCN(C(=O)c2ccc(OC)c(N3CCOCC3)c2)C[C@H]1O	i
COCc1ncc(C)n1CCNC(=O)c1ccoc1	i
CN1CCOc2c(C(=O)NCCC(N)=O)cc(-c3ccccc3OC(F)(F)F)cc21	39.8µM*
CN(C(=O)c1cc2ccccc2o1)C(c1cccc(F)c1)c1ccccn1 (stereo unspecified)	i
Cc1nc(Nc2ccccc2F)sc1C(=O)Nc1ccccc1	i
COc1ccc(NC(=O)Cn2ccn3nc4c(c3c2=O)CCCC4)cc1OC	i
CC(O)CN(c1ccccc1)S(=O)(=O)c1cc(C(=O)O)cc2c1CCC2 (stereo unspecified)	i
SMILES	KDM5B inhibitor
CCCCNc1nc2c(c(=O)[nH]c(=O)n2C)n1Cc1ccccc1Cl	i
CCOC(=O)Cn1c(=O)c2c3c(sc2n(Cc2ccc(F)cc2)c1=O)CCCC3	i
C#CCNC(=O)c1nc(-c2ccccc2OC)c2ccccn12	100µM*
O=C(COc1ccc(-c2ccccc2)cc1)NCCc1c[nH]c2ccccc12	i
COCc1nc(CCNC(=O)C(C)c2ccccc2)no1 (stereo unspecified)	i
CCc1nc(-c2c3n(c(=O)n(Cc4ccccc4F)c2=O)CCCC3)no1	i
O=C(Cn1cccc1-c1nc(-c2ccc(F)cc2)no1)N1CCc2ccccc21	i
COc1ccccc1-c1nc(C(=O)N(C)C)n2ccccc12	112µM*
Cc1nn(-c2ccccc2)nc1C(=O)N[C@H](C)c1onc(-c2cccnc2)c1C(=O)O	25.1µM*
CCOCCCNC(=O)Nc1ccc2nc(N3CCOCC3)cc(C)c2c1	i
COc1ccc(NC(=O)C2CCCN(c3cnccn3)C2)c(OC)c1 (stereo unspecified)	i
COC[C@@H]1CN(C(=O)c2cc3ccccc3[nH]2)C[C@H]1c1ccncc1	i
COCc1ccc2c(c1)c(OC(C)(C)C(=O)N1CCN(CCO)CC1)nn2Cc1ccccc1	i
CCOC(=O)C1(Cc2ccccc2C(F)(F)F)CCN(Cc2ccccn2)CC1	i
CN(CC(=O)N(C)C1CCCCCC1)c1ncnc2nc[nH]c12	i
Cc1ccc(Cl)cc1N1CCN(C(=O)c2cccn2-c2nnc(N3CCCCC3)s2)CC1	i
CC1CC1C(=O)NCCSCc1cccs1 (stereo unspecified)	i
COc1ccc(C)cc1NC(=O)CC1CCCN(c2cnn(C)c(=O)c2)C1 (stereo unspecified)	i

Bioassay records (PubChem)
